This is an account of results in PubChem BioAssay (NCATS).

In test [1] the target is Aldehyde dehydrogenase, mitochondrial (Homo sapiens) (UniProt P05091). Kind of test: qHTS for Inhibitors of the Aldehyde Dehydrogenase Family (ALDH2) Primary screen (AID 2061308). Further: nearly all actives have a fitted effect of over 55% in size. Further: potency means the concentration at half of the fitted maximal effect.
For test [2], the target named is Retinaldehyde dehydrogenase 3 (Homo sapiens) (UniProt P47895). Kind of test: qHTS for Inhibitors of the Aldehyde Dehydrogenase Family (ALDH1A3) Validation screen (AID 2061312; further: on the % scale 0 is the no-effect control and ±100 the full control effect; nearly all actives have a fitted effect of over 45% in size). (In general: In qHTS, concentration-response curves come from the screen itself.)
For test [3] the target is unchanged. Kind of test: qHTS for Inhibitors of the Aldehyde Dehydrogenase Family (ALDH1A3) Primary screen (AID 2061315).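 Further: plate controls were DMSO vehicle for no effect and reference inhibitor for full effect.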
Test [4] can be described thus: BET inhibitor-based combinations targeting novel dependencies in MECOM-rearranged (r) AML: SET-2 cell line (AID 2202231). Further: nearly all actives have a fitted effect of over 35% in size. Further: potency means the concentration at half of the fitted maximal effect.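 On viability: plate controls were DMSO treated cells for no effect and wells without cells for full effect.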 The following applies: SET-2 AML cells viability, CellTiter-Glo luminescence, 48 h; viability: active compounds read low, concentration not given here. In short, it runs like this: (§1)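 Each compound was tested at eleven concentrations on cells seeded at 500/well. After two days' incubation, ATP-based luminescence reported viability; responses relative to DMSO and blank wells yielded AUC and cell-line-centred Z-AUC.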
(In general: In ATP-based viability assays light output follows the ATP content of the culture.)

Test [5] is described as follows: BET inhibitor-based combinations targeting novel dependencies in MECOM-rearranged (r) AML: OCI-AML3 cell line (AID 2202232). Further: nearly all actives have a fitted effect of over 35% in size. Further: potency means the concentration at half of the fitted maximal effect. To be noted: Potency: OCI-AML3 viability. In short, it runs like this: as §1
A short description of test [6]: BET inhibitor-based combinations targeting novel dependencies in MECOM-rearranged (r) AML: MV-4-11 cell line (AID 2202233). Further: nearly all actives have a fitted effect of over 45% in size. Further: potency means the concentration at half of the fitted maximal effect. In short, it runs like this: (§2)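 First, 500 cells per well were seeded; next, drugs were pinned as 11-point doses; then plates sat 48 hr in the incubator; finally CellTiter-Glo was added and luminescence read, with AUC and Z-AUC computed.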
Test [7] in a line: BET inhibitor-based combinations targeting novel dependencies in MECOM-rearranged (r) AML: HNT-34 cell line (AID 2202234). Further: nearly all actives have a fitted effect of over 35% in size. Further: potency means the concentration at half of the fitted maximal effect. The method in brief: as §2
A short description of test [8]: BET inhibitor-based combinations targeting novel dependencies in MECOM-rearranged (r) AML: UCSD-AML1 cell line (AID 2202235). Further: nearly all actives have a fitted effect of over 40% in size. Further: potency means the concentration at half of the fitted maximal effect. In short, it runs like this: as §2
Test [9] in a line: BET inhibitor-based combinations targeting novel dependencies in MECOM-rearranged (r) AML: AML-191 cell line (AID 2202236; further: nearly all actives have a fitted effect of over 35% in size; further: potency means the concentration at half of the fitted maximal effect). In short, it runs like this: as §1
Test [10] can be described thus: BET inhibitor-based combinations targeting novel dependencies in MECOM-rearranged (r) AML: AML-194 cell line (AID 2202237; further: nearly all actives have a fitted effect of over 40% in size; further: potency means the concentration at half of the fitted maximal effect). The method in brief:
as §1

Test [11] addresses Retinal dehydrogenase 2 (Homo sapiens) (UniProt O94788). Description: qHTS for Inhibitors of the Aldehyde Dehydrogenase Family (ALDH1A2) Confirmation screens (AID 2061314). Further: nearly all actives have a fitted effect of over 65% in size. Further: potency means the concentration at half of the fitted maximal effect.
Test [12] addresses Aldehyde dehydrogenase 1A1 (Homo sapiens) (UniProt P00352). Description: qHTS for Inhibitors of the Aldehyde Dehydrogenase Family (ALDH1A1) Confirmatory screens (AID 2061316). Further: potency means the concentration at half of the fitted maximal effect; nearly all actives have a fitted effect of over 65% in size.

Records with an inconclusive call do not appear. Values without a mark were called inactive. Active and inactive are the calls of the source. The call rests on the fitted dose curve; in most records, active means well fitted curve in the direction sought with a large enough effect; inconclusive means small, poorly fitted or top-dose-only effect, or another doubt; inactive means no such curve, though single readings can be large; an effect the other way counts as inactive or inconclusive.

With `Cc1cnc(Nc2ccc(CN3CCOCC3)cc2)nc1Nc1cccc(S(=O)(=O)NC(C)(C)C)c1`, the Potency result in [1], in test [2] and in test [3] was “inactive” throughout. Moreover, the Potency in test [4] was 2.63 µM (active); in [5], 2.63 µM (active); in [6] it was 417 nM (active); in test [7] it was 1.18 µM (active); in [8], 1.48 µM (active); in test [9], 2.63 µM (active). In [10], the Potency is 2.35 µM (active).
Regarding `O=C(Nc1cn[nH]c1-c1nc2ccc(CN3CCOCC3)cc2[nH]1)NC1CC1`, the Potency entry in test [1], in [2] and in [3] was “inactive” each time. The Potency in test [5] was 4.68 µM (active); in test [6] it was 26.3 nM (active); in test [7], 0.332 µM (active); in [8], 0.118 µM (active); in [10] it was 2.09 µM (active).
In the case of `CC(C)(C)OC(=O)N1CCN(c2ccc(NCc3ccc(-c4ccc(C#N)cc4)nc3)cc2)CC1`, the Potency result in test [1], in [11] and in test [3] was “inactive” each time. For the same molecule, the Potency in test [12] is 15.9 µM (active).
As for `c1nc(NCC2CCCOC2)c2cc(-c3ccc4c(c3)OCO4)ccc2n1` (centres undefined), the Potency entry in test [1] and in test [3] was “inactive” throughout. Moreover, in test [11], the Potency was 11.3 µM (active).
Regarding `N#Cc1c(-c2ccc(Cl)cc2)no[n+]1[O-]`, the Potency in test [1] is 7.94 µM (active); in [11], 10.1 µM (active). In addition, in test [3], the Potency result was “inactive”.
As for `COCCOC(=O)C1=C(C)NC2=C(C(=O)CC(c3ccccc3OC)C2)C1c1cccc(O)c1` (centres undefined), the Potency entry in test [1], in test [2] and in test [3] was “inactive” each time. In addition, the Potency in test [4] was 16.6 µM (active); in test [6], 5250 nM (active); in test [9], 14.8 µM (active).
For the molecule `CC(O)c1ccc(-c2ccc3ncnc(N4CCOCC4)c3c2)o1` (centres undefined), the Potency in test [1] is 8.91 µM (active); in test [11] it was 14.2 µM (active); in [12] it was 11.3 µM (active). In test [3], the Potency result was “inactive”.
Consider `CCOc1ccc(NC(=O)NCC2CCCN2c2ccc(OC)cc2)cc1` (centres undefined), for which the Potency result in [1] is “inactive”. The Potency in [11] was 14.2 µM (active).
With `CCC(=O)NS(=O)(=O)c1ccc(-c2c(-c3ccccc3)noc2C)cc1`, the Potency result in test [1], in test [2], in test [3], in test [5], in [6] and in test [7] was “inactive” in each case. Further, the Potency entry in test [9] and in test [10] was “inactive” in each case. In addition, the viability in test [4] is 114%.
As to `c1ccc(Cn2c(-c3ccc(OCC(C4CCNCC4)n4c(-c5ccccc5)nc5ccccc54)cc3)nc3ccccc32)cc1` (centres undefined), the Potency result in test [1], in test [2] and in test [3] was “inactive” each time. Also, the Potency in test [5] is 23.5 µM (active); in [7], 18.6 µM (active); in [8] it was 26.3 µM (active); in [10], 23.5 µM (active).
Turning to `Cc1ccc(NS(=O)(=O)c2ccc3c(c2)C(Cl)(Cl)C(=O)N3)cc1C`, the Potency result in [1] and in test [3] was “inactive” throughout. The values for the Potency in test [11] and in test [12] were 3.18 µM (active) and 7.12 µM (active), respectively.
For `CC(=O)NC(c1ccco1)c1cc(Cl)c2ccc(Cl)nc2c1O` (centres undefined), in test [1], the Potency entry is “inactive”. In addition, the Potency in [11] is 6.34 µM (active).
For `C=C(c1ccc(C(=O)O)cc1)c1cc2c(cc1C)C(C)(C)CCC2(C)C`, the Potency entry in [1], in test [2], in [3] and in test [10] was “inactive” throughout. In test [6], the Potency is 148 nM (active).
Consider `Cc1cnc(-c2ccccc2C(C)C)nc1NCc1ccc(-n2ccnn2)cc1`, for which the Potency entry in test [1], in test [2], in test [3], in test [8] and in [10] was “inactive” throughout. Further, the viability in test [4] was 86.2%.
For the molecule `Cc1ccc(-c2ccc(=O)n(CC(=O)N(C)C(C)c3ccco3)c2)cc1` (centres undefined), the Potency entry in test [1] and in test [3] was “inactive” throughout. For the same molecule, in [11], the Potency is 2.01 µM (active).
For the molecule `Cc1ccc(CNc2ccc(N3CCOCC3)cc2)cc1`, the Potency entry in test [1] was “inactive”. In addition, in [11], the Potency is 11.3 µM (active).
The like results for `Cc1ccc(S(=O)(=O)c2ncccc2[N+](=O)[O-])cc1` were, in that order, 6.31 µM (active) and 0.449 µM (active).
Regarding `CC(=O)Nc1ccc(-c2csc(N3CCC(C(N)=O)CC3)n2)cc1`, the Potency result in test [1] and in [3] was “inactive” throughout. For the same molecule, the Potency in test [11] was 22.5 µM (active).
Regarding `Cc1c(NC(=O)OC[C@@H]2COCCN2)cn2ncnc(Nc3ccc4c(cnn4Cc4cccc(F)c4)c3)c12`, the Potency entry in test [1], in test [2] and in test [3] was “inactive” throughout. Further, the Potency is 10.5 µM (active) in [5], 18600 nM (active) in test [6], 20.9 µM (active) in [7] and 23.5 µM (active) in [10].
Consider `Cc1c(C(=O)OCC2CC2)[nH]c2c1C(=O)CC(c1ccco1)C2` (centres undefined), for which the Potency entry in test [1] and in test [3] was “inactive” in each case. Besides, the values for the Potency in [11] and in [12] were 8.96 µM (active) and 1.59 µM (active), respectively.
Turning to `COc1ccc(C2=Nn3c(nnc3-c3ccc(OC)cc3OC)SC2)cc1`, the Potency result in test [1], in [11] and in test [3] was “inactive” throughout.
For `CON(C)C(=O)N1N=C(c2cc(F)ccc2F)S[C@@]1(CCCN)c1ccccc1`, the Potency entry in [1], in test [2] and in test [3] was “inactive” in each case. Also, the Potency in test [4] is 0.0295 µM (active); in [5], 0.0093 µM (active); in test [6] it was 11.8 nM (active); in test [8], 0.0105 µM (active); in test [9], 0.0132 µM (active).
As for `CCN(CC)Cc1cccc(/C=C/c2nc3ccc(F)cc3c(=O)n2-c2ccccc2Cl)n1`, the Potency result in test [1] and in [3] was “inactive” in each case.
Regarding `Cc1cc(NS(=O)(=O)CCNC(=O)Cc2ccc(Cl)c(Cl)c2)no1`, the Potency entry in test [1] and in [3] was “inactive” in each case.
On to `NC(=O)c1c(NC(=O)C2CCCO2)sc2c1CCCC2` (centres undefined), for which the Potency entry in test [1] and in [3] was “inactive” throughout.
Turning to `O=C(NCCc1nc2ccccc2n1CCOc1ccc(C(F)(F)F)cc1)C1CCCCC1`, the Potency result in test [1] and in test [3] was “inactive” each time.
With `O=C(COC(=O)CNC(=O)C1CCCCC1)Nc1ccccc1Cl`, the Potency result in [1] and in [3] was “inactive” throughout.
With `COc1cc(F)c(F)c(Nc2ccc(I)cc2F)c1NS(=O)(=O)C1(CC(O)CO)CC1` (centres undefined), the Potency entry in test [1] and in test [3] was “inactive” in each case.
On to `CCOc1ccc(CCNC(=O)c2cc3ccccc3n2Cc2ccc(Cl)c(F)c2)cc1OCC`, for which the Potency result in [1] and in [3] was “inactive” each time.
`Cc1ccc(NS(=O)(=O)c2cc3c(cc2F)NC(=O)CC3)cc1Cl`: the Potency entry in test [1] and in test [3] was “inactive” throughout.
`Cc1cc(C)nc(NC(=S)N2CCN(c3ncc(Cl)cc3Cl)CC2)c1`: the Potency result in test [1] and in test [3] was “inactive” throughout.
Consider `CN(C)C(=O)C1CCN(c2nc(-c3ccc(Br)cc3)cs2)CC1`, for which the Potency entry in test [1] and in test [3] was “inactive” in each case.
Turning to `O=C(Cc1ccccc1)NC(c1ccco1)c1cc(Cl)c2cccnc2c1O` (centres undefined), the Potency entry in [1] and in [3] was “inactive” in each case.
Consider `Cc1ccc(NS(=O)(=O)c2cc3c(cc2-c2cn[nH]c2)NC(=O)CO3)cc1C`, for which the Potency result in test [1] and in test [3] was “inactive” each time.

As usually defined, the viability is a read-out of living cells in per cent, often relative to untreated cells.
